Test results as given in PubChem BioAssay.

Test: RAM pathway blockade in budding yeast – dse1pr::URA3 reporter, 5-FOA selection, pilot screen (AID 869);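 further: 0% = DMSO wells with no growth and 100% = 10 µM 1-NA-PP1 with full growth; RAM network block rescues cells from 5-FOA so hits raise OD615 growth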
Settings: S. cerevisiae dse1pr::URA3 5-FOA growth, OD615, 2 d; at 10 µM; stronger effect = higher value; strain carries analog-sensitive mutant Cbk1 kinase;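 active means inhibition over a set limit, the all-compound mean plus 3 SD, in both replicate runs; inconclusive means over that limit in just one replicate run; inactive means at or under that limit in both runs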

inhibition, inactive:
CCC(C)NC(=O)CCCCCn1c(=O)[nH]c2cc(OC)c(OC)cc2c1=O (configuration not stated) 0.065%
Cc1ccc(C(C(=O)NC2CCCC2)N2CCCCC2)cc1 (configuration not stated) 2.38%
COc1ccccc1N1CCN(C(=O)c2ccc(Br)s2)CC1 1.69%
Cc1cc(=O)[nH]c(Cc2ccc(OC(C)C)cc2)n1 1.98%
Cc1ccc(-c2nnc3ccc(SC(C)C(=O)O)nn23)cc1 (configuration not stated) 2.31%
CSc1nnc(-c2ccco2)n1-c1ccccc1 2.92%
COc1ccc(C2CC(c3cccc(C)c3)n3nc(N)nc3N2)cc1 (configuration not stated) 3.25%
O=C(COc1ccccc1F)c1ccc(O)cc1O 0.25%
O=C(C1CCN(S(=O)(=O)c2cccc3cccnc23)CC1)N1CCN(C2CCCC2)CC1 0.96%
COc1ccc(N2C(=O)C3CCCN3C2c2ccccc2OC)cc1 (configuration not stated) 0.02%
O=S(=O)(Nc1ccc(-c2nc3cccnc3s2)cc1)c1cccs1 1.79%
COc1cc(OC)c(C2CC(=O)N3CN(C)CSC3=C2C#N)cc1OC (configuration not stated) 1.06%
CCOCCn1c(SCc2ccc(C)cc2)nc2c1c(=O)[nH]c(=O)n2C 1.49%
CC1Oc2ccccc2C=C1C1/C(=C(/O)c2ccccc2)C(=O)C(=O)N1CCCN(C)C (configuration not stated) -0.25%
c1ccc2cc3[nH]c(CN4CCCCC4)nc3cc2c1 1.58%
CCCCCOc1ccc(NC(=O)CCCC(=O)O)cc1 -0.545%
COc1cccc(NC(=O)CSc2nnc(-c3ccc(C)cc3)o2)c1 2.13%
